High-throughput results: PubChem, National Center for Advancing Translational Sciences (NCATS)
Sampled rows, rich in hits. Any-hit rate of the full collection: about 7.9%.
LASV entry inh: inhibitors of Lassa virus binding or cell entry; AID 540256; 1.2% of 300,000 active; Lassa virus pseudotype entry inhibition, cell reporter; Potency, µM (highest dose often 37.9 µM), for inactives: at the highest dose activity change, negative = inhibition, hits mostly inhibitors; calls by dose curve; tested in HEK293 cells; note: potency is the fitted concentration of half-maximal effect; nearly all actives have a fitted effect of over 50% in size
HCMV inh: human cytomegalovirus inhibition | activity change, negative = inhibition, % at 57.5 µM | HFF cells, HCMV-luciferase reporter, 72 h; stronger effect = lower value | 4.5% of 410,000 active; in the data active = activity change below about -60%; inconclusive = no clear call, values can overlap the other calls; inactive = above about -39%
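Human foreskin fibroblasts infected with luciferase-reporter HCMV at MOI 1 PFU/cell, compounds at two doses. Luciferase measured 72 h post infection; normalized to buffer-only basal and Salinomycin (10uM) controls.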
HCV inh: blocks hepatitis C virus | Huh7.5.1 HCVcc-Cre infection, luciferase reporter, 44 h | Potency, µM (titrated, usually from 41.8 µM), without a hit: top-dose activity change, negative = inhibition, actives largely listed as inhibitors | 3.4% of 340,000 active | AID 651820; active = well fitted inhibition curve with a large enough effect; inconclusive = small, poorly fitted or top-dose-only effect, or another doubt; inactive = no such curve, though single readings can be large or run the other way; note: potency is the fitted concentration of half-maximal effect
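Cells seeded at 1,000/well and cultured 4 h, then compounds added followed by HCVcc-Cre virus (~0.5 moi). After 44 h further culture, luciferase substrate was added, plates held 15 min at room temperature, and luminescence read for 15 sec.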
MARV entry inh: blocks Marburg virus binding to or entry into cells; Marburg virus pseudotyped entry inhibition, cell reporter; Potency, µM (titrated, usually from 37.8 µM), inactives show at the highest dose activity change, negative = inhibition, most hits filed as inhibitors; 1.8% of 300,000 active; calls by dose curve; tested in HEK293 cells; note: potency is the fitted concentration of half-maximal effect
FMDV inh: foot and mouth disease virus antiviral activity. FMDV antiviral cell-based qHTS. Potency, µM (top dose mostly 57.9 µM), inactives show at the highest dose activity change, negative = inhibition, actives largely listed as inhibitors. 1.2% of 410,000 active; calls by dose curve; tested in HEK293T cells; note: read-out not given here; potency is the fitted concentration of half-maximal effect; nearly all actives have a fitted effect of over 45% in size
An asterisk follows results filed as active; ? = inconclusive; nt = no result given; ! = not active in a repeat; [ ] = remark or other dose. % is set by controls: 0 for no effect and ±100 for the full control effect.

SMILES | LASV entry inh | HCMV inh | HCV inh | MARV entry inh | FMDV inh
CCN(CC)C(=O)Cn1cc(/C=C2\C(=O)NC(=O)N(c3ccccc3F)C2=O)c2ccccc21 | ? | 194.9 | 31.0% | ? | 25.1µM*
Cc1ccc(-c2sc(C(=O)Nc3ccc(Br)cc3)cc2CC(=O)O)cc1 | 27.2%[46.1 µM] | 9.9 | nt | 8.8%[46.1 µM] | -9.8%
COc1cc(=O)n2c(c1C(=O)NC(C)c1ccco1)CCN(C(=O)c1ccc3c(c1)OCCO3)CC2 (stereo not drawn) | nt | nt | nt | nt | -2.0%
O=[N+]([O-])c1ccc2c(c1)ncn2-c1ccccc1 | ? | -70.1* | ? | 16.8% | -1.5%
O=C(Cc1ccccn1)c1ccc(Cl)cc1 | nt | -68.3* | -6.0% | nt | 46.3%
O=C(Nc1ccc2c3c(cccc13)CC2)c1cccc([N+](=O)[O-])c1 | -12.9% | -60.8* | -10.4% | ? | -15.6%
O=C(Nc1ccccc1)N1CCN(c2nc3ccccc3s2)CC1 | 7.5% | ? | ? | 8.8% | ?
C[C@@H]1CN([C@H](C)CO)C(=O)CCCn2nncc2CO[C@@H]1CN(C)S(=O)(=O)c1ccc2c(c1)OCCCO2 | nt | -11.7 | nt | nt | -13.1%
COP(=O)(OC)c1ccc(NCc2cc(O)ccc2O)cc1 | -23.4% | ? | 4.0% | 4.47µM* | 8.4%
C[C@@H]1CN([C@@H](C)CO)C(=O)c2cc(Br)cnc2O[C@H]1CN(C)C(=O)Nc1ccc(F)cc1 | nt | 17.8 | nt | nt | 4.6%
COc1ccc2nc3sc(C(=O)Nc4cc(Cl)c(OC)cc4OC)cc3cc2c1 | 18.5%[46.1 µM] | -8.9 | nt | ? | -3.3%
CCOc1cccc(C2c3[nH]c4ccccc4c3CCN2C(=O)CCc2ccccc2)c1 (stereo not drawn) | ? | -8.9 | nt | nt | -25.1%
COc1cc(Nc2nccc(Nc3ccc4c(C)[nH]nc4c3)n2)cc(OC)c1OC | 25µM* | nt | nt | nt | nt
c1ccc(Cn2c3ccccc3c3nnc(SCCN4CCCCC4)nc32)cc1 | 4.7% | -60.1* | -21.2% | -13.9%[46.1 µM] | -25.2%
Cc1cccc(/C=C/c2onc(C)c2S(=O)(=O)N2CCC(C(=O)N3CCCCC3)CC2)c1 | ? | 0.0 | 10µM* | nt | -24.1%
COc1ccc(-n2c(=O)c(CCc3ccccc3)nc3cnc(OC)nc32)cc1 | nt | nt | nt | nt | 24.0%
COC(=O)[C@@H]1[C@@H](CO)[C@@H]2Cn3c(ccc(Br)c3=O)[C@H]1N2C(=O)CN(C)C | nt | 18.9 | nt | nt | nt
Brc1ccc(-c2cn3nc4c(nc3n2)CCCC4)cc1 | ? | ? | -15.1% | 5.01µM* | ?
CC(C)(C)c1nc(N2CCN(C(=O)c3ccco3)CC2)c2nnn(Cc3ccccc3)c2n1 | 25.9µM* | ? | ? | ? | 28.2µM*
CCCOc1ccc(-c2nonc2NC(=O)c2oc3ccc(C)cc3c2C)cc1OCCC | 14.8%[46.1 µM] | 2.6 | nt | ? | -21.2%
CCOC(=O)c1c(NC(=O)COC)sc(C(C)=O)c1C | -8.2% | 61.0 | 28.2µM* | 3.3% | 0.0%
CCOC(=O)C1CCCN(C(=S)Nc2ccc(OC)cc2)C1 (stereo not drawn) | nt | -67.0* | 4.9% | nt | -0.9%
CC(C)c1c(C(=O)N/N=C/c2ccc(C(F)(F)F)cc2)nnn1-c1nonc1N | nt | ? | 5.62µM* | nt | -24.6%
CCOC(=O)c1ccc2nc(NC(=O)c3ccco3)sc2c1 | ? | 35.9 | -10.3% | ? | -14.0%
O=C(NCCc1ccccc1Cl)c1ccc(Cn2c(=O)c3cccn3c3cccnc32)cc1 | -19.5%[46.1 µM] | -83.6* | nt | nt | -9.7%
SMILES | LASV entry inh | HCMV inh | HCV inh | MARV entry inh | FMDV inh
Cn1cccc1C(=O)Nc1nc(-c2ccccn2)cs1 | ? | -87.8* | 14.1µM* | ? | -16.3%
O=C(CCC(=O)N1CCN(c2ccccc2F)CC1)N1CCN(c2ccccc2)CC1 | nt | 29.2 | -9.8% | nt | -12.2%
O=C(NC1CCN(CC(=O)N(c2ccccc2)c2ccccc2)CC1)c1ccc([N+](=O)[O-])cc1 | -2.0% | 12.6 | ? | -27.4%[46.1 µM] | -12.1%
COc1ccc2c(c1)Cc1sc(NC(=O)c3cccc(Cl)c3)nc1-2 | 20.1%[46.1 µM] | -27.0 | nt | nt | ?
CC(=O)OC1CC(OC2C(O)CC(OC3C(O)CC(OC4CCC5(C)C(CCC6C5CC(O)C5(C)C(C7=CC(=O)OC7)CCC65O)C4)OC3C)OC2C)OC(C)C1OC1OC(CO)C(O)C(O)C1O (stereo not drawn) | nt | -100.1* | 0.562µM* | nt | ?
CCc1sc(C(=O)Nc2ncccc2C)cc1C | -9.2% | 15.7 | 5.5% | 7.1%[46.1 µM] | 21.9%
COC(=O)c1cc(NS(=O)(=O)c2ccc(C)c3ccccc23)ccc1N1CCOCC1 | ? | 21.2 | 22.4µM* | ? | 46.1%
O=C(Nc1nc(-c2ccc(Cl)s2)cs1)c1cccs1 | ? | -0.7 | 11.2µM* | -3.7% | 36.8%
CC1CCN(c2ccc(C(=O)OCC(=O)NCCN3C(=O)CSC3=O)cc2[N+](=O)[O-])CC1 | -0.3% | -78.0* | -25.8% | ? | ?
O=C(c1noc2c1CCCCC2)N1CCN(c2cccc(C(F)(F)F)c2)CC1 | -10.5%[46.1 µM] | -77.8* | nt | nt | -15.4%
CCN(CC)c1nc(Nc2ccccc2)nc(Oc2ccc(=O)n(C)n2)n1 | 15.4% | 152.3 | ? | ? | ?
CC(=O)N1CCN(Cc2nc3cc(NC(=O)COc4cccc(C)c4)ccc3n2C)CC1 | -23.3%[46.1 µM] | -62.7* | -18.1% | ? | ?
O=C1CCN(Cc2ccc(O)cc2)CCN1CCO | nt | -67.5*! | 22.7% | nt | -10.9%
CCc1cc(C(=O)OC)c(NC(=O)c2cc(Br)cs2)s1 | -10.9% | -7.8 | -19.7% | 11.3% | -27.3%
Cc1ccc(/C=C/c2onc(C)c2S(=O)(=O)N2CCC(C(=O)N3CCN(c4cc(C)ccc4C)CC3)CC2)cc1 | ? | 0.9 | nt | nt | -13.4%
O=C(c1cccc(Cl)c1)N1CCN(c2ncnc3c2cnn3-c2ccccc2)CC1 | ? | -18.7 | -8.0% | -18.0%[46.1 µM] | -3.9%
CC(C)(C)OC(=O)N1CCC[C@@H]1CO | nt | nt | 5.7% | nt | ?
COCC(=O)Nc1sc2c(c1C(=O)OC)CCCC2 | 4.6% | 47.1 | 7.08µM* | 3.5% | 19.6%
CN1CCN(Cc2nc3ccccc3c(=O)n2Cc2nc(-c3cccc([N+](=O)[O-])c3)cs2)CC1 | ? | -13.6 | 2.51µM* | ? | -0.9%
CCOC(=O)C1CCCN(C(=O)Cn2ncc3c(C)n(Cc4ccc(Cl)cc4)c(C)c3c2=O)C1 (stereo not drawn) | -2.3%[46.1 µM] | -8.6 | nt | 2.8%[46.1 µM] | 17.8µM*
